Source: PubChem BioAssay (NCATS)
Records with an inconclusive call do not appear. Entries that show only a call come without a potency. Values without a mark were called inactive. The source made the active and inactive calls. The call rests on the fitted dose curve; in most records, active means well fitted curve in the direction sought with a large enough effect; inconclusive means small, poorly fitted or top-dose-only effect, or another doubt; inactive means no such curve, though single readings can be large; an effect the other way counts as inactive or inconclusive.

How the values were obtained:
MCC-13 = experiment: qHTS assay to identify novel small-molecules to repurpose for Merkel cell carcinoma treatment (AID 1296009); conditions: MCC and control cell lines, CellTiter-Glo viability, 72 h; series mostly up to 46 µM; further: nearly all actives have a fitted effect of over 60% in size
How it was run: (§1)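 Dose-response viability screen; 72 hr exposure at 37 degree celsius; CellTiter-Glo added, 10 min room temperature, luminescence read; RLUs scaled between no-cell and DMSO wells.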

MKL-1 = experiment: as above; conditions: MCC and control cell lines, CellTiter-Glo viability, 72 h; series mostly up to 46 µM
How it was run: as §1

MKL-2 = experiment: as above; conditions: MCC and control cell lines, CellTiter-Glo viability, 72 h; series mostly up to 46 µM
How it was run: as §1

UISO = experiment: as above; conditions: MCC and control cell lines, CellTiter-Glo viability, 72 h; series mostly up to 46 µM
How it was run: as §1

WaGa = experiment: as above; conditions: MCC and control cell lines, CellTiter-Glo viability, 72 h; series mostly up to 46 µM
How it was run: as §1

C33A = experiment: Primary qHTS to identify gynecologic anti-cancer compounds using libraries of approved drugs and bioactive compounds (AID 1345084); conditions: Gynecologic cancer cell panel viability, ATPlite luminescence, 48 h; series mostly up to 57.5 µM; further: nearly all actives have a fitted effect of over 55% in size
How it was run: (§2)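 Cells, 1,000 per well, plated 16 h, then exposed 48 h at 37 C to compounds. Viability by ATPlite luminescence after 15 min at room temperature.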

CAOV3 = experiment: as above; conditions: Gynecologic cancer cell panel viability, ATPlite luminescence, 48 h; series mostly up to 57.5 µM
How it was run: as §2

CASKI = experiment: as above; conditions: Gynecologic cancer cell panel viability, ATPlite luminescence, 48 h; series mostly up to 57.5 µM
How it was run: as §2

MCC-26 = experiment: qHTS assay to identify novel small-molecules to repurpose for Merkel cell carcinoma treatment (AID 1296009); conditions: MCC and control cell lines, CellTiter-Glo viability, 72 h; series mostly up to 46 µM; further: nearly all actives have a fitted effect of over 60% in size
How it was run: as §1
Potency means the concentration at half of the fitted maximal effect.

CCOC(=O)C(C#N)=C(c1ccccc1)c1ccccc1
Potency (MCC-13): inactive | Potency (MKL-1): inactive | Potency (MKL-2): inactive | Potency (UISO): inactive | Potency (WaGa): inactive | Potency (C33A): inactive | Potency (CAOV3): inactive | Potency (CASKI): inactive

CN(Cc1ccc(C(C)(C)C)cc1)Cc1cccc2ccccc12
Potency (MCC-13): inactive | Potency (MKL-1): inactive | Potency (MKL-2): inactive | Potency (UISO): inactive | Potency (WaGa): inactive | Potency (C33A): inactive | Potency (CAOV3): inactive | Potency (CASKI): inactive

CC(C)[C@@H]1CC[C@@H](C)CC1=O
Potency (MCC-13): inactive | Potency (MKL-1): inactive | Potency (MKL-2): inactive | Potency (UISO): inactive | Potency (WaGa): inactive | Potency (C33A): inactive | Potency (CAOV3): inactive | Potency (CASKI): inactive

Cc1cccc(C)c1NC(=O)CN1CCCC1
Potency (MCC-13): inactive | Potency (MKL-1): inactive | Potency (MKL-2): inactive | Potency (UISO): inactive | Potency (WaGa): inactive | Potency (C33A): inactive | Potency (CAOV3): inactive | Potency (CASKI): inactive

CCCCC(CC)COC(=O)/C=C/c1ccc(OC)cc1 (configuration not stated)
Potency (MCC-13): inactive | Potency (MKL-1): inactive | Potency (MKL-2): inactive | Potency (UISO): inactive | Potency (WaGa): inactive | Potency (C33A): inactive | Potency (CAOV3): inactive | Potency (CASKI): inactive

CN(CCCN1c2ccccc2CCc2ccccc21)CC(=O)c1ccc(Cl)cc1
Potency (MCC-13): inactive | Potency (MCC-26): inactive | Potency (MKL-1): inactive | Potency (C33A): inactive | Potency (CAOV3): inactive | Potency (CASKI): inactive

O=C1C(CCS(=O)c2ccccc2)C(=O)N(c2ccccc2)N1c1ccccc1 (configuration not stated)
Potency (MCC-13): inactive | Potency (UISO): inactive | Potency (WaGa): inactive | Potency (C33A): inactive | Potency (CAOV3): inactive | Potency (CASKI): inactive

CCCCCCCCNC(C)C(O)c1ccc(SC(C)C)cc1 (configuration not stated)
Potency (MKL-2): 18.8 µM (active)

CCN(CC)CCOc1ccc2c(c1)C(=O)c1cc(OCCN(CC)CC)ccc1-2
Potency (MCC-26): inactive | Potency (MKL-1): 13.3 µM (active) | Potency (MKL-2): 2.37 µM (active) | Potency (WaGa): 15 µM (active) | Potency (C33A): 17.8 µM (active)

Cc1ccc2c(Br)cc(Br)c(O)c2n1
Potency (MCC-13): 16.8 µM (active) | Potency (MKL-2): 5.96 µM (active) | Potency (WaGa): 9.44 µM (active) | Potency (C33A): 20 µM (active)
